The supplement of paper PMC10477191
± gives the standard deviation of the averaged measurements.

Test system: Drosophila virilis antennal basiconic sensillum AB10
Assay: odor-evoked OSN spike response (post minus pre-stimulus); higher = stronger neuronal excitation
Settings: odor dilution: 10^-4
Procedure: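 Single sensillum recordings from antennal basiconic sensilla of D. virilis. A 500 ms pulse of odorant (10^-4 in mineral oil or DMSO) was delivered; the response is the change in spike frequency between the 1 s pre- and post-stimulus windows (spikes/s).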

SMILES | odor-evoked OSN spike response [spikes/s]
CC(=O)OC/C=C(\C)CCC=C(C)C [geranyl acetate] | 134 ± 24
CCOC(=O)CC(C)O (stereo not drawn) [Ethyl-3-hydroxybutyrate] | 99.4 ± 35
CC(=O)C(C)O (stereo not drawn) [acetoin] | 143 ± 43
